Source: PubChem BioAssay (NCATS)
Inconclusive results are not listed. A call without a number means that no potency is given here. Active and inactive are the calls of the source. Calls come from the whole dose curve; as a rule, active = well fitted curve in the direction sought with a large enough effect; inconclusive = small, poorly fitted or top-dose-only effect, or another doubt; inactive = no such curve, though single readings can be large; an effect the other way counts as inactive or inconclusive.

What was measured:
[1] = Confirmation and Secondary Assay for Modulators of Hemoglobin Beta Chain Splicing at IVS2 654 locus (AID 910); details: HeLa EGFP-654 splicing reporter, GFP fluorescence, 48 h; series mostly up to 46.1 µM;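 note: HeLa cells stably carrying EGFP split by mutant beta-globin IVS2-654 intron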
How it was run: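 HeLa cells stably expressing EGFP interrupted by β-globin IVS2-654 intron, seeded overnight in Opti-MEM/2% FCS, then treated 2 days at 37 °C. Restored splicing read as total peak GFP intensity per well by laser scanning cytometry (488 nm excitation, 500–520 nm emission); 500 nM antisense PNA as control.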

[2] = Confirmation and Secondary Assay for Modulators of Hemoglobin Beta Chain Splicing at IVS2 705 locus (AID 930); details: HeLa EGFP-705 splicing reporter, GFP fluorescence, 48 h; series mostly up to 46.1 µM;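 note: HeLa cells stably expressing the EGFP-705 splicing reporter; GFP fluorescence per well restored by corrected splicing of the IVS2-705 intron in EGFP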
How it was run: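 Stable HeLa line with EGFP disrupted by mutant beta-globin intron 2 (705). Overnight attachment, then 2 days of compound at 37C, 5% CO2. Signal: peak GFP intensity summed over objects 5-250 µm.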

[3] = molecular target: Cytochrome P450 3A4 (Homo sapiens) (UniProt P08684); experiment: qHTS Assay for Inhibitors and Substrates of Cytochrome P450 3A4 (AID 884); details: recombinant CYP3A4, Luciferin-PPXE luminescence; series mostly up to 57.1 µM; note: nearly all actives have a fitted effect of over 50% in size
Chain of Cytochrome P450 3A4 (Homo sapiens) (P08684 whole entry, looked up): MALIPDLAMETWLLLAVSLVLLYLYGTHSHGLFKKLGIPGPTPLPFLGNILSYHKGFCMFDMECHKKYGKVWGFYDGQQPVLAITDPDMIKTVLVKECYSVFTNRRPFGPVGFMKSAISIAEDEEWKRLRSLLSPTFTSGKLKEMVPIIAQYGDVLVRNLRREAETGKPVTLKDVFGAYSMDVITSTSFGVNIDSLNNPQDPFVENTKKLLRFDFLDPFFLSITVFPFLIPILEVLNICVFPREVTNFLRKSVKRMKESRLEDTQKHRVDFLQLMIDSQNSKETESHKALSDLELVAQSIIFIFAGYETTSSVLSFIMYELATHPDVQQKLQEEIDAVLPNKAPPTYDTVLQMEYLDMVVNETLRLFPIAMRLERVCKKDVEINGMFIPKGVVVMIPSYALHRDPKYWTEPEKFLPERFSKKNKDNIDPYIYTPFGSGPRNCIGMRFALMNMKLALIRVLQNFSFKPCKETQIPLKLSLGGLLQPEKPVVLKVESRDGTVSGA
How it was run: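 20 nM human CYP3A4 with 25 uM Luciferin-PPXE (at KM) in 200 mM KPO4, preincubated 10 min with compound; NADPH regeneration started a 60 min RT reaction. Luciferin detected by luminescence, normalized to 57 uM ketoconazole as full inhibition.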

[4] = molecular target: Guanine nucleotide-binding protein G(i) subunit alpha-1 (Homo sapiens) (UniProt P63096); experiment: qHTS Assay for Inhibitors of RGS12 GoLoco Motif Activity (Green Fluorophore) (AID 879); details: Galphai1/FITC-RGS12 GoLoco peptide, fluorescence polarization; series mostly up to 57.1 µM;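 note: negative values mean loss of peptide binding seen as reduced polarization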
Chain of Guanine nucleotide-binding protein G(i) subunit alpha-1 (Homo sapiens) (P63096 whole entry, looked up): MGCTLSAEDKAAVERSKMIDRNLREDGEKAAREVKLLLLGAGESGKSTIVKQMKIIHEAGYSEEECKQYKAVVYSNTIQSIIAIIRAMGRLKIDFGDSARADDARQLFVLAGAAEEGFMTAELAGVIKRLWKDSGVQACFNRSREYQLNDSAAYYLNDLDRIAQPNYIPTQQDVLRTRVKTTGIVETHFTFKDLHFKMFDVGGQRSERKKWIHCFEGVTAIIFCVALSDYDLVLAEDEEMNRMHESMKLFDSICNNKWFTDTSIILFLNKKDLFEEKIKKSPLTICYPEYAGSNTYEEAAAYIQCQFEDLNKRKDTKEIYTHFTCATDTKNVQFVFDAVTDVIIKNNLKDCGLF
How it was run: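 Fluorescence polarization assay: 50 nM Gαi1 with 10 nM FITC-labeled RGS12 GoLoco peptide in 10 mM Tris pH 7.5, 150 mM NaCl, 0.1 mM GDP, 0.05% NP40, 10 min at room temperature with compound.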

[5] = molecular target: Pyruvate kinase (Leishmania mexicana) (UniProt Q27686); experiment: qHTS Validation Assay for Inhibitors of Leishmania Mexicana Pyruvate Kinase (AID 945); details: purified L. mexicana pyruvate kinase, enzyme activity, E451W mutant enzyme; series mostly up to 57.5 µM
Chain of Pyruvate kinase (Leishmania mexicana) (Q27686 2-499 E452W): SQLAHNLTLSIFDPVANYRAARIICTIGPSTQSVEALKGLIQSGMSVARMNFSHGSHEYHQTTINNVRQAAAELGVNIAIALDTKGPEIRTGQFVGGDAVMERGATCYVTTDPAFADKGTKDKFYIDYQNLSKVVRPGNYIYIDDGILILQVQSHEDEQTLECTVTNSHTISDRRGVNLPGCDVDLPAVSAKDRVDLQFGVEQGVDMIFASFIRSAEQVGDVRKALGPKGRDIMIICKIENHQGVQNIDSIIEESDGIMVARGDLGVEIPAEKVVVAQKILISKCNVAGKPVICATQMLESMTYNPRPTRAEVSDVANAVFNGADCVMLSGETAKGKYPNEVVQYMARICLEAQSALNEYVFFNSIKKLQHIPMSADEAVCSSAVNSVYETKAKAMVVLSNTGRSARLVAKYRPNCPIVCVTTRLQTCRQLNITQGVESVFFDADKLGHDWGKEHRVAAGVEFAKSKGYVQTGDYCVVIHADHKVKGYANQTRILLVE
How it was run: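 Mutant LmPYK (E451W), 0.2 nM, plus 0.5 mM PEP and 0.1 mM ADP in 50 mM imidazole pH 7.2 containing 0.01% Tween 20 and 0.05% BSA. Incubated 1 h at room temperature; luminescence via PKLight, normalized to DMSO.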

[6] = molecular target: Cytochrome P450 2C9 (Homo sapiens) (UniProt P11712); experiment: qHTS Assay for Inhibitors and Substrates of Cytochrome P450 2C9 (AID 883); details: recombinant CYP2C9, luciferin-H luminescence, 60 min; series mostly up to 57.1 µM; note: nearly all actives have a fitted effect of over 60% in size
Chain of Cytochrome P450 2C9 (Homo sapiens) (P11712 whole entry, looked up): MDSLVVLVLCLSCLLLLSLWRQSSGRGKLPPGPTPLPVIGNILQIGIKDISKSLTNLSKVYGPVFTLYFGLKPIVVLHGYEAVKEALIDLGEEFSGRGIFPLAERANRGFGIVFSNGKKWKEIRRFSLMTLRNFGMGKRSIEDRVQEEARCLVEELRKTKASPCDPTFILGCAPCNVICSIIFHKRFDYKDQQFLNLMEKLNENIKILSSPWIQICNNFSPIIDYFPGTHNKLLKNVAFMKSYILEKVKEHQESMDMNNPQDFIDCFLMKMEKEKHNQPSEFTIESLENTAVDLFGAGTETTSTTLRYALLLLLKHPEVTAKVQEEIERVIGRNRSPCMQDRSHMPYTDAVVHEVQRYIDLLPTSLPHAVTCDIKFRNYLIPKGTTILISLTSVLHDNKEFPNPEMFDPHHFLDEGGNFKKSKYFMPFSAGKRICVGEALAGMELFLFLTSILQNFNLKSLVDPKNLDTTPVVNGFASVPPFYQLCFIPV
How it was run: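 10nM CYP2C9 + 100uM Luciferin-H (=KM), 25mM KPO4; cpd 10 min 37C; NADPH regen, 60 min 37C; stop/detect with P450 Glo-Buffer 20 min; luminescence. Norm. to 57uM sulphaphenazole as full inhibition.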

[7] = molecular target: Cytochrome P450 2D6 (Homo sapiens) (UniProt P10635); experiment: qHTS Assay for Inhibitors and Substrates of Cytochrome P450 2D6 (AID 891); details: recombinant CYP2D6, luciferin-ME EGE luminescence; series mostly up to 57.1 µM; note: nearly all actives have a fitted effect of over 60% in size; note: potency is the fitted concentration of half-maximal effect
Chain of Cytochrome P450 2D6 (Homo sapiens) (P10635 whole entry, looked up): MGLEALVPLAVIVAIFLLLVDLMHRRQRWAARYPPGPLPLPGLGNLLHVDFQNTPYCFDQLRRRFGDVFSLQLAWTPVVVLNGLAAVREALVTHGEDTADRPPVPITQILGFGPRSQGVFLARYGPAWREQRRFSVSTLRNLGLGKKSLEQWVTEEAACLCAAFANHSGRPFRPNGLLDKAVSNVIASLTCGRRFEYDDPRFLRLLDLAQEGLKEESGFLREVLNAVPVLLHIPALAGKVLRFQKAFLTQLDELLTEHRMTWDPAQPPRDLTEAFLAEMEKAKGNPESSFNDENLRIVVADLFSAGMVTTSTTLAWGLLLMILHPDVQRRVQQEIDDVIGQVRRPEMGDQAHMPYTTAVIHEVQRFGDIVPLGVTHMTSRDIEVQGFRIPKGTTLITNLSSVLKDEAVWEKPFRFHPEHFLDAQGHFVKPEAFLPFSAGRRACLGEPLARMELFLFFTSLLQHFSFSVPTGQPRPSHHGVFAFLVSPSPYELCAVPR
How it was run: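 Human CYP2D6 (5 nM) with 30 uM Luciferin-ME EGE (at Km) in 100 mM KPO4, compound preincubated 10 min, then NADPH regeneration system for 60 min at room temperature. Luciferin read by luminescence; normalized to 1.43 uM quinidine.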

[8] = molecular target: Cytochrome P450 3A4 (Homo sapiens) (UniProt P08684); experiment: qHTS Assay for Activators of Cytochrome P450 3A4 (AID 885); details: recombinant CYP3A4, Luciferin-PPXE luminescence, 60 min; series mostly up to 57.1 µM; note: nearly all actives have a fitted effect of over 65% in size
How it was run: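 Steps: enzyme/substrate mix dispensed; compound added, 10 min RT; NADPH regeneration solution added, 60 min RT; luciferin detection buffer stops reaction; 20 min later luminescence measured.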

Nc1ccc(C(=O)O)c(O)c1
outcome [1]: inactive
outcome [2]: inactive

O=C(O)c1ccccc1Nc1cccc(C(F)(F)F)c1
Potency [3]: inactive
outcome [1]: inactive
outcome [2]: inactive

Oc1c(Br)cc(Br)c2cccnc12
Potency [3]: inactive
outcome [1]: inactive
outcome [2]: inactive

CN1CCc2cccc3c2C1Cc1ccc(O)c(O)c1-3 (configuration not stated)
outcome [1]: inactive
outcome [2]: inactive

O=C(OCc1ccccc1)c1ccccc1
Potency [3]: inactive
outcome [1]: inactive
outcome [2]: inactive

Cc1ccc(C(=O)c2ccc(CC(=O)O)n2C)cc1
Potency [3]: inactive
outcome [1]: inactive
outcome [2]: inactive

O=C1NC(O)=NC1(c1ccccc1)c1ccccc1
outcome [4]: inactive
Potency [5]: inactive

CCCSc1ccc2nc(NC(=O)OC)[nH]c2c1
outcome [6]: inactive
outcome [7]: inactive
outcome [1]: inactive
outcome [2]: inactive

O=C(/C=C/c1ccc(O)c(O)c1)OCCc1ccccc1
Potency [8]: inactive
outcome [1]: inactive
outcome [2]: inactive

CC(N)C(=O)OC(C)(C)Cc1ccc(Cl)cc1 (configuration not stated)
Potency [8]: inactive
outcome [1]: inactive
outcome [2]: inactive

Nc1cc(-c2ccncc2)c[nH]c1=O
Potency [8]: inactive
outcome [1]: inactive
outcome [2]: inactive

COc1ccccc1N1CCN(CCN(C(=O)c2ccc(I)cc2)c2ccccn2)CC1
Potency [6]: inactive
Potency [7]: 3.98 µM (active)

CC1OC1P(=O)(O)O (configuration not stated)
outcome [1]: inactive
outcome [2]: inactive

CCCCC1C(=O)N(c2ccccc2)N(c2ccc(O)cc2)C1=O (configuration not stated)
outcome [1]: inactive
outcome [2]: inactive
